According to PMC7862700, “An all-to-all approach to the identification of sequence-specific readers for epigenetic DNA modifications on cytosine”:

What follows are sequences tested against T1, FEV (Homo sapiens, UniProt Q99581 1-238) (assay: DAPPL (digital affinity profiling via proximity ligation, sequencing); 10 mM Tris-HCl pH 7.5, 50 mM NaCl, 1 mM DTT, 4% glycerol, room temperature, 30 min; GST-TFs on glutathione beads, 16-mer random dsDNA library, 0.1% formaldehyde crosslink after washing; high values mean tight binding). Conditions: protein: recombinant; tags: N-terminal GST; dsDNA, one strand shown.
T1 sequence: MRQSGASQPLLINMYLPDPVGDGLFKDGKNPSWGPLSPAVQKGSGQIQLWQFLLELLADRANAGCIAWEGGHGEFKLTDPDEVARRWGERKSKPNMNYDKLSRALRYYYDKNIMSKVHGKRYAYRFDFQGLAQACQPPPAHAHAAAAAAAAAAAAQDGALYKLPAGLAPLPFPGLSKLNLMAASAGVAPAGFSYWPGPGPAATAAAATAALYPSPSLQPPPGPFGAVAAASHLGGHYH
Outline: (§1)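 Sequencing on an Illumina NextSeq500 followed washing, crosslinking with 0.1% formaldehyde, proximity ligation (BsaI/T4 ligase, 1 h, 37 °C) and PCR amplification of pools that had been incubated for 30 min at room temperature with 200 nmole of a random double-stranded 16-mer DNA library in Tris/NaCl/DTT/glycerol buffer. Each pool held DNA-barcoded human transcription factors, expressed in yeast as GST fusions and captured on glutathione beads, plus a tag-only sample. Binding signal is a hexamer's read frequency for a factor divided by its frequency in the tag-only sample.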

Sequence	binding signal
GTTGCC	1.02 fold enrichment (6-mer frequency, TF over GST control)
CGGTCC	1.06 fold enrichment (6-mer frequency, TF over GST control)
GGCAGC	1.02 fold enrichment (6-mer frequency, TF over GST control)
GCCACA	1.06 fold enrichment (6-mer frequency, TF over GST control)
CCACCA	1.04 fold enrichment (6-mer frequency, TF over GST control)
TGGGAC	1 fold enrichment (6-mer frequency, TF over GST control)

Each sequence was assayed against T2, ELK4 (Homo sapiens, UniProt P28324-2 1-405) in the same assay as above. Conditions: protein: recombinant; tags: N-terminal GST; dsDNA, one strand shown.
T2 sequence: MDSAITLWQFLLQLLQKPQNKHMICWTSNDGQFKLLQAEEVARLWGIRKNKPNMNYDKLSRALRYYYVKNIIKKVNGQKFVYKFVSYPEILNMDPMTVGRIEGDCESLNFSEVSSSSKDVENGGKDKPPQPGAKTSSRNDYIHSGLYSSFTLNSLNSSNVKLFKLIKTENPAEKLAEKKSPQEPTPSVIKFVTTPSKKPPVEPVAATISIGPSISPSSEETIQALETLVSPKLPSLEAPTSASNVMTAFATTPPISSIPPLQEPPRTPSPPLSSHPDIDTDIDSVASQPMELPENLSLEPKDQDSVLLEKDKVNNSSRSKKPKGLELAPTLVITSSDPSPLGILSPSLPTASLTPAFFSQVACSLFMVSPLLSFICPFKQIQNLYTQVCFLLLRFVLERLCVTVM
Outline: as §1

Sequence	binding signal
GCGTCA	1.01 fold enrichment (6-mer frequency, TF over GST control)
GTTGCC	1.07 fold enrichment (6-mer frequency, TF over GST control)
CGGTCC	1.08 fold enrichment (6-mer frequency, TF over GST control)
TGAACG	1.02 fold enrichment (6-mer frequency, TF over GST control)
GCGTTA	1.02 fold enrichment (6-mer frequency, TF over GST control)
ACACAG	1.12 fold enrichment (6-mer frequency, TF over GST control)
GGCTGC	1 fold enrichment (6-mer frequency, TF over GST control)
GCATAT	1.07 fold enrichment (6-mer frequency, TF over GST control)
GTAGCG	1.01 fold enrichment (6-mer frequency, TF over GST control)
AAAGTC	1.08 fold enrichment (6-mer frequency, TF over GST control)
GATCCG	1 fold enrichment (6-mer frequency, TF over GST control)
CAGTAT	1.06 fold enrichment (6-mer frequency, TF over GST control)
AAGCCA	1.02 fold enrichment (6-mer frequency, TF over GST control)
TCTGAG	1.08 fold enrichment (6-mer frequency, TF over GST control)
GTAACG	1.03 fold enrichment (6-mer frequency, TF over GST control)
CCACCA	1.14 fold enrichment (6-mer frequency, TF over GST control)

Sequence	binding signal
GTCATT	1.03 fold enrichment (6-mer frequency, TF over GST control)
CCATAG	1.06 fold enrichment (6-mer frequency, TF over GST control)
ACGCGT	1.1 fold enrichment (6-mer frequency, TF over GST control)
GTGCAA	1.05 fold enrichment (6-mer frequency, TF over GST control)
GCGCAC	1.07 fold enrichment (6-mer frequency, TF over GST control)
GACCAA	1.01 fold enrichment (6-mer frequency, TF over GST control)
GATACC	1.01 fold enrichment (6-mer frequency, TF over GST control)
TGGGAC	1.03 fold enrichment (6-mer frequency, TF over GST control)
GGCCTG	1.08 fold enrichment (6-mer frequency, TF over GST control)
TGTTAG	1.13 fold enrichment (6-mer frequency, TF over GST control)
CAAGCC	1.07 fold enrichment (6-mer frequency, TF over GST control)
GTGTTG	1.06 fold enrichment (6-mer frequency, TF over GST control)
CAACGG	1.01 fold enrichment (6-mer frequency, TF over GST control)
GTGGTA	1.02 fold enrichment (6-mer frequency, TF over GST control)
TCAGTA	1.01 fold enrichment (6-mer frequency, TF over GST control)
GTTGTG	1.07 fold enrichment (6-mer frequency, TF over GST control)

These sequences were tested against T3, ETV2 (Homo sapiens, UniProt O00321 1-342) in the same assay as above. Conditions: protein: recombinant; tags: N-terminal GST; dsDNA, one strand shown.
T3 sequence: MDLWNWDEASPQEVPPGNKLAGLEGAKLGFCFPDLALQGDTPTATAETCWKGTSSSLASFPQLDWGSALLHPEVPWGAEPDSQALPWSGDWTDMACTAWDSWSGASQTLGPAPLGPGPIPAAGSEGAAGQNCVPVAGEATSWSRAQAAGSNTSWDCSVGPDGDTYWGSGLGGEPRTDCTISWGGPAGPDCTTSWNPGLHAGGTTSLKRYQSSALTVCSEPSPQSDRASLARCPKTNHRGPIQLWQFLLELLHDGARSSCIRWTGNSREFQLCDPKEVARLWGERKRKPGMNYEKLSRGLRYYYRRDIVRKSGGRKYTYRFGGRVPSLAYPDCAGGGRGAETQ
Outline: as §1

Sequence	binding signal
GCGTCA	1.06 fold enrichment (6-mer frequency, TF over GST control)
TGAACG	1.02 fold enrichment (6-mer frequency, TF over GST control)
GGCAGC	1.02 fold enrichment (6-mer frequency, TF over GST control)
GCATAT	1.02 fold enrichment (6-mer frequency, TF over GST control)
CAGTAT	1.08 fold enrichment (6-mer frequency, TF over GST control)
GTAACG	1.08 fold enrichment (6-mer frequency, TF over GST control)
CCATAG	1.01 fold enrichment (6-mer frequency, TF over GST control)
GATACC	1 fold enrichment (6-mer frequency, TF over GST control)
TGGGAC	1.14 fold enrichment (6-mer frequency, TF over GST control)
GGCCTG	1.06 fold enrichment (6-mer frequency, TF over GST control)
TGTTAG	1.03 fold enrichment (6-mer frequency, TF over GST control)
CAAGCC	1.06 fold enrichment (6-mer frequency, TF over GST control)
AGCAAG	1.02 fold enrichment (6-mer frequency, TF over GST control)
TCAGTA	1.03 fold enrichment (6-mer frequency, TF over GST control)
